# Shown are actives, neighbours in structure and some others; about 13% of the full set was active somewhere.
# HCV inhibitor = HCV inhibition | AID 651820 | Potency, µM (highest dose often 41.8 µM), without a hit: at the top dose activity change, negative = inhibition, most hits filed as inhibitors | 3.4% of 340,000 active | Huh7.5.1 HCVcc-Cre infection, luciferase reporter, 44 h; also: potency is read from the fitted curve at half-maximal effect
#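 Reporter virus HCVcc-Cre (~0.5 moi) infects cells exposed to compound; seeding density 1,000 cells/well with 4 h settling beforehand. Luminescence, 15 sec read, taken 44 h post-infection following a 15 min RT substrate incubation.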
# Pf growth 48h = P. falciparum growth inhibition at 48 hours (one generation); AID 504832; Potency, µM (titrated, usually from 28.7 µM), without a hit: at the highest dose activity change, negative = inhibition, most hits filed as inhibitors; P. falciparum luciferase growth in erythrocytes, 48 h; 5.9% of 310,000 active; also: potency is read from the fitted curve at half-maximal effect
#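 Parasite viability was followed by luminescence of a genomically integrated firefly luciferase. Cultures held 0.1% parasitemia at 2% hematocrit (final), incubated under 5% CO2 at 37 C.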
# HCMV inh = human cytomegalovirus inhibition; HFF cells, HCMV-luciferase reporter, 72 h; active compounds read low; activity change, negative = inhibition, % at 57.5 µM; 4.5% of 410,000 active; AID 1259415; in the data active = activity change below about -60%; inconclusive = no clear call, values can overlap the other calls; inactive = above about -39%
#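 Compounds were evaluated in HFFs infected with an HCMV luciferase reporter virus (MOI 1 PFU/cell). Luciferase in lysates collected 72 h post infection served as the replication measure.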
# Pf growth 96h = P. falciparum growth inhibition at 96 hour, primary screen for plastid delayed-death inhibitors; P. falciparum luciferase reporter growth, 96 h; Potency, µM (doses to about 28.7 µM), for the others: at the highest dose activity change, negative = inhibition, actives largely listed as inhibitors; 6.9% of 320,000 active; AID 504834; also: potency is read from the fitted curve at half-maximal effect
#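 Two-generation exposure (96 h) targets delayed-death phenotype. Reporter parasites carrying integrated firefly luciferase, in red cells at 2% hematocrit and 0.05% parasitemia final, kept at 37 C, 5% CO2; luminescence loss indicates inhibition.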
# * = called active by the depositor; ? = inconclusive; / = no result given; + = active, no number. Unless noted, calls follow the shape of the dose curve; as a rule, active = well fitted inhibition curve with a large enough effect; inconclusive = small, poorly fitted or top-dose-only effect, or another doubt; inactive = no such curve, though single readings can be large or run the other way. % is scaled to controls: 0 for no effect and ±100 for the full control effect.
SMILES,HCV inhibitor,Pf growth 48h,HCMV inh,Pf growth 96h
CCN(CC)CC(=O)c1c(N)n(Cc2ccccc2)c(=O)n(C)c1=O,3%,-4%,-3,19%
CCCc1cc(=O)n2[nH]c(NCc3c(Cl)cccc3Cl)nc2n1,12%,-12%,-23,/
CCOC(=O)CN1CC23C=CC(O2)C(C(=O)NCc2ccc(C)cc2)C3C1=O (configuration not stated),12%,/,-19,10µM*
O=C(CSc1nnc(CN2CCOCC2)n1-c1ccccc1)N1CCc2ccccc21,-1%,3%,-14,13µM*
COc1ccccc1-c1sc2cc3c(cc2c1C#CCO)OCO3,-30%,?,?,?
Cc1ccc(C)c(CN2C(=O)CSc3ccc(C(=O)NCCc4ccc(Cl)cc4)cc32)c1,/,/,15,/
O=C(NCc1ccccc1CN1CCCC1)C1CCN(S(=O)(=O)c2ccc(F)c(F)c2)CC1,-10%,-36%,-101*,?
CC(C)c1ccc(C2C3=C(CC(C)(C)CC3=O)NC3=C2C(=O)c2ccccc23)cc1 (configuration not stated),11µM*,9.3µM*,-72*,6.6µM*
CS(=O)(=O)c1cccc(-c2nnc(NC(=O)c3ccc(S(=O)(=O)N4CCCC4)cc3)o2)c1,22%,?,-24,13µM*
CC(C)=CCn1c2ccc(NC(=O)NCc3ccc(F)cc3)cc2c(=O)n1C,/,/,19,/
Nc1ncnc2c1ncn2[C@@H]1O[C@H](CNCc2ccc(-c3cc(C(F)(F)F)ccc3Cl)o2)[C@@H](O)[C@H]1O,35µM*,/,-18,/
COc1ccc(-n2nc(C(=O)N3CCN(c4ccccc4OC)CC3)c3c4ccccc4n(C)c3c2=O)cc1Cl,/,/,19,/
Cc1cccc(N=N/C(=C\O)C(=O)c2cccs2)c1,?,?,-5,12µM*
CC(C)NC(=O)C1(C)CSCC(=O)N1Cc1cccc(F)c1 (configuration not stated),/,/,31,/
Cc1ccc(OCCn2cc(C(=S)N3CCCC3)c3ccccc32)cc1C,?,?,-98*,?
CCCCN1C(=O)CN(CCc2ccccc2)C(=O)C1c1ccc(OC)cc1 (configuration not stated),-4%,?,5,5.2µM*
CCOC(=O)c1c(S(=O)(=O)N2CCCC(C(=O)N3CCN(c4cccc(C)c4C)CC3)C2)c(C)n(C)c1C (configuration not stated),/,/,-18,/
CCOC(=O)c1c(NC(=O)c2cccs2)sc(C(=O)N2CCOCC2)c1C,-19%,/,-22,/
COC(=O)C1=C(c2cccc(OCc3ccccc3)c2)C[C@@H]2CC[C@H]1N2C(=O)NCCCOC(C)C,?,?,-2,?
COc1ccc(-n2cc(CN(C)C(C)c3ccncn3)c(-c3cccc(F)c3)n2)cc1 (configuration not stated),?,10µM*,-17,8%
Cc1ccc(CNC(=O)CCC2CCCN(Cc3cccc4ncccc34)C2)o1 (configuration not stated),-9%,?,-39,-22%
CN(Cc1ccc(Cl)cc1Cl)C(=O)CNC(=O)c1ccc2c(c1)OCO2,-7%,10µM*,-27,12µM*
CC(=O)c1cccc(NC(=O)N2CCc3ccccc3C2)c1,4%,100%,77,-14%
Cc1[nH]c2ccc(OC(F)(F)F)cc2c1CCNCc1ccc(Cl)cc1,?,?,-99*,?
N#C/C(=C\c1ccccc1[N+](=O)[O-])C(=O)NCc1ccccc1,5%,15µM*,6,?
SMILES,HCV inhibitor,Pf growth 48h,HCMV inh,Pf growth 96h
COc1cccc(/C=N/NC(N)=S)c1OCc1ccccc1Cl,?,?,-78*,?
COc1ccc(NC(=O)c2ccc(CN3CCN(c4ccccc4)CC3)cc2)cc1,-16%,?,-34,?
Cc1ccc(NC(=O)CN(C)C(=O)CNC(=O)c2ccc3c(c2)OCO3)cc1,1%,1%,-23,52%
CCOC(=O)N(C)C[C@H]1OCc2cn(nn2)CCCC(=O)N([C@@H](C)CO)C[C@@H]1C,/,/,-2,/
CCOC(=O)c1c(S(=O)(=O)N2CCCC(C(=O)Nc3cccc(CC)c3)C2)c(C)n(CC)c1C (configuration not stated),/,/,-26,/
COC(=O)C1=C(c2ccccc2)C[C@@H]2CC[C@H]1N2C(=O)NCc1ccc(C(F)(F)F)cc1,?,/,-15,/
Cc1ccc(Nc2nc(-c3sc(NC(=O)c4ccc([N+](=O)[O-])cc4)nc3C)cs2)cc1,/,9.3µM*,/,2.6µM*
Cc1sc2nc(SCC(=O)N(C)c3ccccc3)n(C)c(=O)c2c1C,/,8.3µM*,?,-3%
Cc1ccc(NC(=O)Cc2ccc(-n3c(C)nc4cccnc43)cc2)c(Cl)c1,/,/,+,/
Fc1ccc2c(c1)nnn2C1CCN(Cc2nnnn2C2CCCCC2)CC1,7%,?,21,-8%

# Assay outcomes (PubChem BioAssay)
